These results are taken from ChEMBL document CHEMBL4513216, “Probing the Open Global Health Chemical Diversity Library for Multistage-Active Starting Points for Next-Generation Antimalarials” (ACS Infect Dis, 2020).

The whole screen tested about 68,000 compounds, of which about 2,700 (4%) showed an effect of 50% or more. The sample holds strong results, similar compounds and a random draw of the others, so the mix is not that of the screen.

In this assay the test system is Plasmodium berghei. In words: Screen against P. berghei liver stage (PbLuc), transformed with Luciferase, at 2uM. The assay is classed as functional, HepG2. The following applies: tested at 2 uM.
`O=C(NC1CC1)[C@@H]1CCO[C@@H]2CCN(C3CCCC3)C[C@H]21`: the INHIBITION is listed as -0.18%. In the case of `COCCN1CC(Nc2nc(C3CCCC3)nc3c2cnn3C)CC1=O` (centres undefined), the INHIBITION is listed as 40.4%. As for `CCOC(=O)N1CCc2ccccc2C12CCNCC2`, the INHIBITION was 4.38%.

Take `CCN(Cc1cccc(C)c1)Cn1nc(C)c2c(C)onc2c1=O`: the INHIBITION was -1.02%.

Regarding `Cc1cc(C)n(CC2CCCCN2CC(=O)NC2CCOCC2)n1` (centres undefined), the INHIBITION is listed as 27.5%. `CCCN1CCC(c2nc3ccc(NCc4ccccc4)cn3n2)CC1`: the INHIBITION was 54.65%. Consider `CN(C)C[C@H]1OC[C@@H]2CCN(C(=O)c3cccn3C)C[C@@H]21`, for which the INHIBITION is listed as 8.65%.

Take `CCNc1ncc(C(=O)NCc2ccc(F)c(C(F)(F)F)c2)cn1`: the INHIBITION stood at -18.6%. Take `CC(C)N(C)Cc1cncc2c1CCN(Cc1ccoc1)C2`: the INHIBITION is 1.81%. Turning to `CN1[C@@H](C(=O)NCC2CC2)C[C@@H]2CN(Cc3ccsc3)C[C@@H]21`, the INHIBITION worked out at 59.5%. Under `COCC(=O)N1CC[C@]2(O)CCN(Cc3ccsc3)C[C@@H]2C1` stands 19.49%; under `CCC(C)C(=O)NCc1cccc(OCCN(C)C2CCOCC2)c1` (centres undefined), -13.37%; under `Cc1nccn1CCN1C(=O)CC2(CCCC2)CC1=O`, -50.2%. Turning to `CCn1cnnc1C1CCN(C(=O)Cc2ccc(OC)c(F)c2)CC1`, the INHIBITION was found to be 77.01%. For the compound `COc1ccccc1CCNC(=O)N1CCCC(c2nncn2C)C1` (centres undefined), the INHIBITION is 18.59%. Under `O=C(c1ccncc1)N1CCCC1C1CCN(Cc2ccccc2)CC1` (centres undefined) stands 45.82%; under `CCCN(CCO)C(=O)C1CCC(=O)N(CCc2ccc(Cl)cc2)C1` (centres undefined), -16.93%; under `O=C(c1cccnc1)N(CCO)Cc1cc(Br)ccc1F`, -12.09%. On to `CCCN1CCN(c2nc(N)nc3c2nc(C)n3C)CC1`, for which the INHIBITION is 9.85%. Under `Cc1cc(C)nc(N2CCCC(C)(c3[nH]ncc3C(=O)N(C)C)C2)n1` (centres undefined) stands -81.44%; under `CN(C[C@H]1CN2CC[C@H]1C[C@@H]2CNC(=O)c1ccco1)c1ccccc1`, 65.7%; under `CC(C)NC(=O)C1CN(C(=O)Nc2cccc(F)c2)CC12CCOCC2` (centres undefined), 9.53%. Regarding `O=C(c1ccc(S(=O)(=O)NCC(F)F)cc1)N1C[C@H]2CNC[C@H]2C1`, the INHIBITION turned out to be 57.75%. Under `CN(C)CC(=O)N1CC[C@H]2OCC[C@@]2(COCC2CC2)C1` stands 11.87%; under `Cc1csc(N2CCN(Cc3nnsc3Cl)CC2C)n1` (centres undefined), -39.79%; under `O=C1CCC(c2nc(C3CCNCC3)no2)N1` (centres undefined), -6.77%.

In the case of `Cc1cnc(N2CC(C(=O)N3CCOCC3)C3(CCOCC3)C2)nc1` (centres undefined), the INHIBITION is recorded as 65.04%. On to `CC[C@@H]1N(CC2CCC2)CCC[C@]12CCC(=O)N2Cc1ccncc1`, for which the INHIBITION amounted to 12.28%.

Take `Cc1occc1C(=O)N1CCCS1(=O)=O`: the INHIBITION was 29.41%. In the case of `CCc1nccn1CC(=O)N1C[C@@H]2CC[C@H]1CN(c1ncccn1)C2`, the INHIBITION was -54.76%. As to `COc1ccnc(N2C[C@H]3CC[C@@H](C2)N(CC2CC2)C3)n1`, the INHIBITION worked out at 57.41%. For the compound `CN(C)CC(c1ccccc1)N(C)C(=O)c1cccc(NCC(=O)O)c1` (centres undefined), the INHIBITION is listed as 8.26%. On to `CN(Cc1ccco1)[C@@H]1CN(C(=O)c2ccnnc2)[C@@H]2CCCO[C@H]12`, for which the INHIBITION is given as 7.08%. With `CC(C)n1nc(CN2CCOCC2)c2c1CN(C(=O)c1ccno1)C2`, the INHIBITION is on record as 29.3%. Take `Cc1c(C)n2c(SCC(=O)N3CCOCC3)nnc2[nH]c1=O`: the INHIBITION worked out at 33.59%. For the compound `CC(C)Nc1nc2c(c(NC3CC3)n1)CCN(C1CCOCC1)CC2`, the INHIBITION came out at 4.95%.

Regarding `CCN1C(=O)CCCC12CCCN(C(=O)c1cnccn1)C2` (centres undefined), the INHIBITION is -41.21%. `Cc1nn(CCC#N)c(C)c1CCC(=O)N(C(C)C)C1CC1`: the INHIBITION is 52.6%. As for `O=C(NCC1CCOCC1)c1cc(-c2ccncc2)c2cnccc2n1`, the INHIBITION worked out at 10.89%. For `COc1cccc(S(=O)(=O)NC(=O)COC2CCCCC2)c1`, the INHIBITION came to -1.02%. For the compound `Cc1ccc(CNC(=O)NC(C)Cn2cccn2)cn1` (centres undefined), the INHIBITION was 49.01%.

On to `CC(C)CCN1CC2(CCCN(C(=O)CNC(=O)N(C)C)C2)CCC1=O` (centres undefined), for which the INHIBITION worked out at 58.03%.

With `CCCOCC(=O)NS(=O)(=O)c1ccc2c(c1)OCCCO2`, the INHIBITION was determined as -16.42%. `O=C([C@@H]1CCO[C@@H]2CCN(CC3CCOCC3)C[C@H]21)N1CCCO1`: the INHIBITION is reported as -3.19%. On to `COc1ccc(C(=O)C2CCCN(c3nccc(N)n3)C2)c(C)c1` (centres undefined), for which the INHIBITION is 22.5%. With `c1cnnc(N2CCCC(NCc3ccc(-n4cncn4)cc3)C2)c1` (centres undefined), the INHIBITION amounted to 32.79%. In the case of `CCN1Cc2ccccc2CC2(CCN(C(=O)N(C)C)CC2)C1=O`, the INHIBITION was 14.94%.

Turning to `CCc1nnc2n1CCN(C(=O)CN(CC)CC)C2`, the INHIBITION was 58.05%. As to `Cn1cc(C(=O)Nc2cccc(CCN3CCCC3)c2)ccc1=O`, the INHIBITION is listed as -51.94%. Regarding `CCCC(=O)NCc1cc(Br)c(OC)c(OC)c1`, the INHIBITION is reported as 0.63%.

Regarding `c1ccc(C2CCCN2Cc2nnnn2C2CC2)cc1` (centres undefined), the INHIBITION is on record as 7.74%. As to `c1cnc(-c2nc(CN3CCCC(N4CCCC4)C3)cs2)nc1` (centres undefined), the INHIBITION was found to be -44.96%. Next, `CC(C)(C)N1CC(C(=O)NCc2noc(Cc3ccccc3)n2)CC1=O` (centres undefined): 50.63%; `Cc1noc(C)c1CCC(=O)N1CCCC(n2ccnc2C)C1` (centres undefined): 11.18%.
